In all, about 18,000 compounds went through this assay and about 750 (4.2%) were called active. Entries that show only a call come without a potency. Roughly 13% stayed inconclusive and do not appear here. Calls come from the whole dose curve; tested in HEK293 cells. The sample as a whole holds a higher share of actives than the screen did.
Test: qHTS for Inhibitors of binding or entry into cells for Lassa Virus
Conditions: Lassa virus pseudotyped entry inhibition, cell-based qHTS; series mostly up to 49.2 µM
Potency is the fitted concentration of half-maximal effect.

SMILES	activity change, negative = inhibition	Potency
Cc1ccc(/C(=C/CN2CCCC2)c2ccccn2)cc1	inactive	
O=C(O)C1=CCCN(CCON=C(c2ccccc2)c2ccccc2)C1	inactive	
CC[C@H](C)[C@H](NC(=O)[C@H](CCCNC(=N)N)NC(=O)[C@H](CCCNC(=N)N)NC(=O)[C@H](CC(C)C)NC(=O)[C@H](Cc1ccccc1)NC(=O)CNC(=O)CNC(=O)[C@@H](N)Cc1ccc(O)cc1)C(=O)N[C@@H](CCCNC(=N)N)C(=O)N1CCC[C@H]1C(=O)N[C@@H](CCCCN)C(=O)N[C@@H](CC(C)C)C(=O)N[C@@H](CCCCN)C(=O)N[C@@H](Cc1c[nH]c2ccccc12)C(=O)N[C@@H](CC(=O)O)C(=O)N[C@@H](CC(N)=O)C(=O)N[C@@H](CCC(N)=O)C(=O)O	inactive	
CCCC1C(=O)N2C(N(C)C)=Nc3ccc(C)cc3N2C1=O (stereo unspecified)	inactive	
CC1C(=O)N(Cc2cn(Cc3ccco3)nn2)CCS(=O)(=O)N1Cc1ccc(-c2cccc(CO)c2)cc1 (stereo unspecified)	inactive	
C=CCC1CCC(=O)N2CCCC12 (stereo unspecified)	inactive	
O=C1C(c2ccccn2)=[N+]([O-])c2ccccc21	inactive	
CC[C@@H]1Cc2cc(O)ccc2C2=C1c1ccc(O)cc1C[C@H]2CC		20 µM (active)
CCC1(C2CCN(Cc3cccnc3)CC2)NC(=O)N(CC2COc3ccccc3O2)C1=O (stereo unspecified)	inactive	
CCc1cc2c(nc1CC)CCN(CCC(C)=NOC[C@@H](O)COCc1ccco1)C2	3.34% [at 8.59 µM] (inactive)	
COc1ccccc1-c1ccnc(-n2ncc(C(=O)NCCCN3CCOCC3)c2C)n1	inactive	
CCn1ccnc1C[C@@H]1COc2ccccc2O1	inactive	
C#CCN([C@@H](C)C(=O)OCC)S(=O)(=O)c1ccc(Br)cc1F	inactive	
Cc1nnc(C(=O)NC(C)(C)c2nc(C(=O)NCc3ccc(F)cc3)c(O)c(=O)n2C)o1	inactive	
COc1ccc(CNS(=O)(=O)c2cc(Br)ccc2Br)cc1	inactive	
CC(=O)OCC(=O)[C@@]1(O)CCC2C3CCC4=CC(=O)CC[C@]4(C)C3C(=O)C[C@]21C (stereo partly specified)	inactive	
COc1cc(C(=O)N2CCOCC2)cc(OC)c1OC	inactive	
O=C1C2=C(C(=O)c3ccccc31)[C@H]1O[C@](CCCCN3C(=O)c4ccccc4C3=O)(Cc3c1ccc1ccccc31)O2	10.1% [at 8.59 µM] (inactive)	
Cc1cccc(CNc2ccnc(-c3cccnc3)n2)c1	inactive	
CCOC(=O)CN1C(=O)NC(CCc2ccccc2)C(C(C)=O)=C1C (stereo unspecified)	-20.9% [at 8.59 µM] (inactive)	
CCOC(=O)[C@H](CCc1ccccc1)N[C@@H](C)C(=O)N1CC2(C[C@H]1C(=O)O)SCCS2	inactive	
Cc1cccc(CN2CCN(C3CN(Cc4cn(Cc5ccccc5F)nn4)S(=O)(=O)C3)CC2)c1 (stereo unspecified)	inactive	
CC1=C[C@H]2c3ccccc3C[C@H]2CO[C@]12C(=O)N(Cc1ccc(Br)cc1)c1ccccc12	16.7% [at 8.59 µM] (inactive)	
O=c1[nH]c(=O)c2nc3ccccc3nc2[nH]1	inactive	
O[C@H]1CN(CC2CCCCC2)[C@@H](c2ccccc2)C[C@H]1n1cc(-c2ccc(F)cc2)nn1	inactive	
CC(C)NC[C@H](O)c1ccc2ccccc2c1	inactive	

SMILES	activity change, negative = inhibition	Potency
Fc1ccc(Cl)cc1-c1nc(Nc2ccncc2)c2nccnc2n1	inactive	
C=CC1=C2C=C(C3CC3)N(CC(C)C)C=C2C(=O)C(C)(OC(=O)c2ccco2)C1=O (stereo unspecified)	-4.02% [at 8.59 µM] (inactive)	
Fc1cccc(/C=N\N=C/c2cccc(F)c2)c1	inactive	
Cc1ccc(-c2cc(=O)c3ccc(Cl)cc3[nH]2)cc1	inactive	
CC(C)(Cc1c[nH]c2ccc(Cl)cc12)NCCOc1ccccc1OCC1CC1		28.2 µM (active)
C=O	inactive	
C[C@H]1CCC[C@@]2(C)CCCC[C@]12O	inactive	
C=CCN1C(=O)[C@]2(OCCC=C[C@H]2C)c2ccccc21	-16.5% [at 8.59 µM] (inactive)	
COc1ccc(CC(N)C(=O)NC2C(O)[C@H](n3cnc4c(N(C)C)ncnc43)O[C@@H]2CO)cc1 (stereo partly specified)		3.98 µM (active)
C=CCC(C)(O)c1ccco1 (stereo unspecified)	inactive	
Oc1c(Cl)cc(Cl)c(Cl)c1Cc1c(O)c(Cl)cc(Cl)c1Cl		6.31 µM (active)
Cc1ccc(-c2ncc(Cl)cc2-c2ccc(S(C)(=O)=O)cc2)cn1	inactive	
COc1ccccc1N1CCN(CCN2C(=O)c3ccccc3C(C)(C)C2=O)CC1	inactive	
Cc1ccc(S(=O)(=O)N2CCC(=O)N([C@H](COCc3ccccc3)Cc3ccccc3)CC2)cc1	inactive	
CC(O)(COc1ccccc1)c1ccc2c(c1)CN(Cc1cn[nH]c1-c1ccc(F)cc1)CCO2 (stereo unspecified)	inactive	
CO[C@H]1[C@@H](O)[C@H](N)[C@@H](O[C@H]2O[C@H]([C@H](C)N)CC[C@H]2N)[C@H](O)[C@@H]1N(C)C(=O)CN	inactive	
NCCCNCCCCN(CCCN)/[N+]([O-])=N/O	inactive	
O=[N+]([O-])c1ccc(CN2CC(N3CC=CC3)CS2(=O)=O)cc1 (stereo unspecified)	inactive	
CN1CCCCCC1C(=O)NCCN1Cc2ccccc2OC(c2ccsc2)C1 (stereo unspecified)	inactive	
CCCc1c2oc(C(=O)O)cc(=O)c2cc2c(=O)cc(C(=O)O)n(CC)c12	inactive	
C[C@@H]1O[C@@H](OC[C@H]2O[C@@H](Oc3cc(O)c4c(c3)O[C@H](c3ccc(O)c(O)c3)CC4=O)[C@H](O)[C@@H](O)[C@@H]2O)[C@H](O)[C@H](O)[C@H]1O	inactive	
CC1(C)OC[C@@H](COC(=O)CCc2ccc(OC[C@@H](O)CNCCNC(=O)N3CCOCC3)cc2)O1	inactive	
COc1ccc(O[C@H]2C=C[C@@H](c3ccccc3)O[C@H]2CON=C[C@@H](C)[C@H](OCc2ccccc2)C(C)C)cc1	-25.5% [at 8.59 µM] (inactive)	
COc1ccc(CCNc2ncnc3sc(C(=O)N4CCCC4)c(C)c23)cc1OC	inactive	
CC(=O)Oc1c2c(c3c(c1CC=C(C)C)O[C@@]14C(=CC5CC1C(C)(C)OC4(C/C=C(\C)C(=O)O)C5=O)C3=O)OC(C)(CCC=C(C)C)C=C2 (stereo partly specified)		6.31 µM (active)
